Inconclusive results are not listed. A call without a number means that no potency is given here. The source made the active and inactive calls. The call rests on the fitted dose curve; in most records, active means well fitted inhibition curve with a large enough effect; inconclusive means small, poorly fitted or top-dose-only effect; inactive means flat fitted curve, though single readings scatter.
molecular target: Calcium and integrin-binding protein 1 (Homo sapiens) (UniProt Q99828); assay: Primary qHTS for Identification of Calcium Integrin Binding Protein 1 (CIB1) Competitor (AID 1508620); details: CIB1-GST / FITC-alphaIIb peptide fluorescence polarization; series mostly up to 114 µM; further: top concentration of the series differs between compounds
Outline: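 Fluorescence polarization competition: GST-tagged CIB1 (1 uM final) preincubated with compound 15 min at room temperature, then FITC-labelled alphaIIb peptide (100 nM final) added. After 15 min at room temperature, polarization read at Ex 480/Em 540.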

Chain of Calcium and integrin-binding protein 1 (Homo sapiens) (Q99828 whole entry, looked up): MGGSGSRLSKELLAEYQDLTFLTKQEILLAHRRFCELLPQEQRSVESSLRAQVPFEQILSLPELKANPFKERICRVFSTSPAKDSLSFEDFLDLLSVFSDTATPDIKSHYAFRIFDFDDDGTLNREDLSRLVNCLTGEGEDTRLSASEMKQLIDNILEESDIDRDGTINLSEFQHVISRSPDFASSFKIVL

Structure (SMILES) | Potency
Cc1cc(N(C)S(=O)(=O)c2ccc(NC(=O)Cc3ccc(Cl)c(Cl)c3)cc2)no1 | inactive
Cc1nnc(-c2cnn(C)c2N)o1 | inactive
FC(F)(F)c1cccc(CSc2nc3ncc(Br)cc3[nH]2)c1 | inactive
O=C1c2ccccc2NC(c2ccc(-c3ccccc3F)o2)N1O (stereo not drawn) | inactive
O=C(O)c1sc2c(c1-c1nc3ccccc3s1)CCNC2 | inactive
CS(=O)(=O)N1CCN(c2nc(-c3ccc(Br)cc3)cs2)CC1 | inactive
CC(=O)c1ccc(N2CCN(S(=O)(=O)c3cc4c(cc3Cl)NC(=O)C4)CC2)cc1 | inactive
CC1(C)CC2CC(C)(CN2S(=O)(=O)c2ccc(C(=O)Nc3ccc(Cl)cc3)cc2)C1 (stereo not drawn) | inactive
COc1ccc(Nc2nc(-c3ccncc3)nc3ccccc23)cc1F | inactive
NC(N)=NCCC[C@H](NC(=O)CNC(=O)c1ccccc1)C(=O)Nc1cc(C(F)(F)F)ccc1Cl | inactive
O=C(O)c1ccc(O)c2ncc(N3CC(N4CCOCC4)C3)cc12 | inactive
c1cncc(-c2ccc(CNc3nc(N4CCCC4)nc4ccccc34)cc2)c1 | inactive
COc1cc(NC(=O)c2cnn3c(C)cc(C)nc23)cc(OC)c1OC | inactive
O=C1CCc2cc(S(=O)(=O)Nc3cccc(Br)c3)ccc2N1 | inactive
CC(C)(C)OC(=O)NCCCNc1ncnc2ccc(-c3ccc4c(c3)OCO4)cc12 | inactive
Cc1cnc(-c2ccccc2C2COC2)nc1NCc1ccc(-n2ccnn2)cc1 | inactive
Cc1noc(C)c1-c1ccc2ncnc(NCC3CCN(C)CC3)c2c1 | inactive
CC(C)(C)N=Cc1c(-c2ccccc2)no[n+]1[O-] | inactive

From PubChem BioAssay (NCATS)
